Source: PubChem
A selection: hits, their analogues and other compounds. The true share with any hit is near 14%.
AID923: qHTS Assay for Allosteric/Competitive Inhibitors of Caspase-1: Spectroscopic Profiling in AFC Spectral Region. compound fluorescence, AFC spectral region (405/520 nm). Potency, µM (highest dose often 57.5 µM), most hits filed as activators. 75,000 compounds, 1.1% hits. AID 923, 2007
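Compound autofluorescence profiled at 405 nm ex/520 nm em during kinetic caspase 1 run (50 nM enzyme, 5 uM Ac-WEHD-AFC, HEPES pH 7.5, 10 mM DTT). Titration up to 57 uM; baseline from regression intercept, normalized to AFC standard curve.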
4-MU autofl: compound fluoresces in the 4-MU spectral region | compound autofluorescence, 340/450 nm, 4-MU equivalents; stronger effect = higher value | max dye-equivalent concentration, M | 59,000 compounds, 11% hits | AID 589; in the data active = max dye-equivalent concentration above about 10 nM; inconclusive = mostly about 1.1 nM to 9.6 nM
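Compounds in 100 mM Tris, pH 8.0, sat 15 min at room temperature before fluorescence was read at 340 nm excitation/450 nm emission; a per-plate six-point 4-MU standard curve converted signals to dye-equivalent concentration at each compound concentration.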
CRE-bla Fsk: modulators of forskolin-stimulated CRE signaling in CHO cells. CHO CRE-bla reporter (cAMP response element driving beta-lactamase), forskolin EC10, beta-lactamase ratio. Potency, µM (titrated, usually from 38.2 µM), hits mostly activators. 71,000 compounds, 2.5% hits; active = well fitted activation curve with a large enough effect in the signal ratio, with a control signal flat, not every such curve was filed as active; inconclusive = small, poorly fitted or top-dose-only effect, or effect the other way, or a change in a side signal; the % refers to the signal ratio
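Modulation of forskolin-driven signalling is measured in CHO cells carrying a CRE-controlled beta-lactamase reporter. Cells are stimulated with EC10 NKH 477 in the presence of titrated compound for 3 h at 37 °C, then loaded with CCF4 for 2 h at room temperature.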
HADH2 inh: blocks human hydroxyacyl-CoA dehydrogenase type II | Q99714 | 73,000 compounds, 3.4% hits | recombinant HADH2, NADH fluorescence, beta-hydroxybutyryl-CoA | Potency, µM (doses to about 57.1 µM), actives largely listed as inhibitors; also: nearly all actives have a fitted effect of over 60% in size
Target sequence (Q99714 whole entry, looked up, one chain of several): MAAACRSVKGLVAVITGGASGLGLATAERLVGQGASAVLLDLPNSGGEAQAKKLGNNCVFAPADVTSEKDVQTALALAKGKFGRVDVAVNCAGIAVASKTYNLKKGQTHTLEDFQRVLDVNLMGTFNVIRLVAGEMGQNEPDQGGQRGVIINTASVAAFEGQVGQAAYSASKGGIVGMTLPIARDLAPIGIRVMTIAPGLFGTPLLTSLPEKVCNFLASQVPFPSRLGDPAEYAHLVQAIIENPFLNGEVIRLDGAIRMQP
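Activity measured as NADH fluorescence gain (360/450 nm), taken as the change between first and last reads of a 4-min kinetic run. Conditions: pH 9.0 Tris buffer, 20 nM E. coli-expressed His-tagged enzyme, 1 mM NAD+, 90 uM beta-hydroxybutyryl-CoA; 15-min compound preincubation.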
A350 autofl: compounds fluorescent in Alexa 350 spectral region; Compound autofluorescence, 340/450 nm, Alexa 350 dye-equivalents; stronger effect = higher value; max dye-equivalent concentration, M; 59,000 compounds, 11% hits; in the data active = max dye-equivalent concentration above about 10 nM; inconclusive = mostly about 1.1 nM to 9.6 nM
HSD17B inh: HSD17B dehydrogenase inhibition | Q99714 | recombinant HSD17B10, NADH fluorescence kinetic | Potency, µM (doses to about 57.1 µM), hits mostly inhibitors | 75,000 compounds, 7.6% hits | AID 893;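 also: the protocol describes HADH2 (HSD17B10) and not the HSD17B4 of the title; nearly all actives have a fitted effect of over 70% in size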
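Activity followed as NADH fluorescence increase (ex 360, em 450 nm) every 30 seconds for 4 min, using final 90 uM beta-hydroxybutyryl CoA and 1 mM NAD+. Recombinant His-tagged enzyme, 20 nM, pH 9.0 Tris buffer, 15 min compound preincubation.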
Of the large screens only hits and unclear results are named; the others gave an inactive call; ! = not active in a repeat. Unless noted, calls follow the shape of the dose curve; as a rule, active = well fitted curve in the direction sought with a large enough effect; inconclusive = small, poorly fitted or top-dose-only effect, or another doubt; inactive = no such curve, though single readings can be large; an effect the other way counts as inactive or inconclusive.

CCc1cc2c(SCC(=O)C(C#N)=C3N(C)c4ccccc4N3C)ncnc2s1	4-MU autofl 1.6e-08M, A350 autofl 2.1e-08M, HSD17B inh inconclusive
COc1ccc(CNC(=O)Cn2nc(-c3ccc4c(c3)OCCO4)ccc2=O)cc1	4-MU autofl 1.6e-07M, A350 autofl 1.3e-07M
CCSc1nc2cc(C(=O)OC)ccc2c(=O)n1CC	4-MU autofl 1.4e-08M, CRE-bla Fsk inconclusive, A350 autofl 1.5e-08M, HSD17B inh inconclusive
CN(C)C(=O)c1ccc(-c2nc(NCc3cccs3)c3ccccc3n2)cc1	CRE-bla Fsk inconclusive, HSD17B inh inconclusive
CCC1(C)Cc2ccccc2-c2nc(NCCO)n(-c3ccccc3)c(=O)c21 (centres undefined)	4-MU autofl 7.4e-07M, A350 autofl 8.1e-07M (no result: AID923, CRE-bla Fsk, HADH2 inh, HSD17B inh)
CC(C)=CCC/C(C)=C/CO/N=C1/[C@H]2O[C@@H]2[C@@H](O)[C@H]2[C@H]1CCn1c(=O)n(-c3ccccc3)c(=O)n12	none (no result: 4-MU autofl, CRE-bla Fsk, A350 autofl)
COC(=O)Nc1nc2ccc(C(=O)c3ccccc3)cc2[nH]1	CRE-bla Fsk 10µM
O=S(=O)(c1ccccc1)N1CCC[C@@]2(CCN(c3cccc(-c4ccccc4)c3)C2)C1	none
CC1=C(C)NC(=S)SC1	HADH2 inh 7.9µM
CCC1OC(=O)C(C)[C@@H](O[C@H]2C[C@@](C)(OC)C(O)C(C)O2)C(C)[C@@H](O[C@@H]2OC(C)CC(N(C)C)C2O)[C@@](C)(O)CC(C)CN(C)C(C)C(O)[C@]1(C)O (some centres undefined)	none (no result: 4-MU autofl, CRE-bla Fsk, HADH2 inh, A350 autofl)
CC(C)(C)OC(=O)N1CCC[C@H]1c1nnc(SCc2c(F)cccc2Cl)o1	4-MU autofl inconclusive, A350 autofl 1.1e-08M
COCCN1CC(O)=C(c2nc3ccccc3c(=O)[nH]2)C1=N	4-MU autofl 1e-08M, CRE-bla Fsk inconclusive, A350 autofl inconclusive, HSD17B inh 25µM
COC(=O)c1ccc(C(/C=C/[C@@H](C)C(=O)NCCN2CCCC2)NC(=O)OCc2ccccc2)cc1 (some centres undefined)	none (no result: 4-MU autofl, A350 autofl)
CN1CCN(c2nc(-c3cccnc3)nc3ccccc23)CC1	CRE-bla Fsk 10µM!
COC(=O)c1oc2ccc(OC)cc2c1N	4-MU autofl 1.6e-08M, HADH2 inh 32µM, A350 autofl 1.6e-08M, HSD17B inh 32µM
C=C(C)C(=O)OCC(C)O (centres undefined)	none (no result: 4-MU autofl, A350 autofl)
COc1ccc(-n2nc3cc(C)c(N)c(Br)c3n2)cc1	4-MU autofl 3.6e-08M, CRE-bla Fsk inconclusive, HADH2 inh 7.9µM, A350 autofl 2.7e-08M, HSD17B inh 25µM
Nc1nc(Nc2ccccc2)nc2c1ncn2[C@@H]1O[C@@H](CO)[C@H](O)[C@@H]1O	none
Cn1c(=O)c2ncn(CC(=O)Nc3ccc4oc(-c5cccc6ccccc56)nc4c3)c2n(C)c1=O	4-MU autofl 8.2e-08M, A350 autofl 1e-07M
COc1ccccc1N1CCN(CCCNc2c(C)c(=O)n(C)c(=O)n2C)CC1	4-MU autofl inconclusive, A350 autofl inconclusive
O=C(C1COc2ccccc2O1)N1CCc2ccccc21 (centres undefined)	4-MU autofl 2e-08M, CRE-bla Fsk inconclusive, A350 autofl 2.7e-08M, HSD17B inh inconclusive
CCC(C)c1ccc2oc(-c3ccc(NC(=O)Cn4cnc5c(=O)n(C)c(=O)n(C)c54)cc3)nc2c1 (centres undefined)	HADH2 inh inconclusive, HSD17B inh 10µM
COC(=O)C(C#N)c1nc2ccccc2nc1N1CCCC1 (centres undefined)	4-MU autofl 5.4e-08M, CRE-bla Fsk 10µM, A350 autofl 5.6e-08M, HSD17B inh inconclusive
CCOC(=O)c1sc(NC(=O)c2ccc(Br)o2)cc1C	4-MU autofl 1.68e-08M, A350 autofl 2.3e-08M, HSD17B inh inconclusive
CC(=O)c1ccc2c(c1)N(CCCN(C)C)c1ccccc1S2	none
FC(F)(F)c1ccccc1-c1nc(N2CCOCC2)c2ccccc2n1	CRE-bla Fsk inconclusive
CCOC(=O)N1CCN(C(=O)CCCOc2ccccc2)CC1	none
CCCS(=O)(=O)N1CCCC(C(=O)N2CCC(Cc3ccccc3)CC2)C1 (centres undefined)	none
Clc1cccc(C=NC=Nc2cccc(Cl)c2)c1	CRE-bla Fsk inconclusive (no result: 4-MU autofl, A350 autofl)
Cc1ccccc1-c1cncnc1NCc1cccs1	4-MU autofl 1.58e-08M, A350 autofl 2.68e-08M
